Screens as filed in PubChem.
Only some compounds are listed: those with a hit (about 1.6% of all), similar ones and a draw of the others.
JMJD2C inh: inhibitors of human GASC-1 (JMJD2C) demethylase | inhibition, % at 2.35 µM | hit rate 0.069% among 330,000 | AID 2099 | Q9H3R0 | GST-JMJD2C(1-420) H3K9me3 demethylation, DELFIA europium;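 active means more than half of a compound's replicate wells show inhibition beyond 50%, single wells judged on their own value; inconclusive means some, but no more than half, of replicates pass 50% inhibition; inactive means no replicate passes 50% inhibition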;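 further: signal counts dimethyl H3K9 product captured on neutravidin plate; 0% = median of DMSO wells and 100% = 0.3 times that DMSO median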
GRK2 aptamer HTS: human GRK2 inhibition via aptamer displacement; P25098; bead flow cytometry, FAM-aptamer displacement from GRK2; inhibition of aptamer binding, % at 10 µM; hit rate 0.59% among 330,000;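 active means inhibition of aptamer binding above 40%, roughly 3 SD of noise, on plates passing a quality check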;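 further: median bead fluorescence of bound FAM aptamer so fluorescent compounds give negative values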
PREPL inh: inhibitors of human prolyl oligopeptidase-like enzyme PREPL; Q4J6C6; recombinant PREPL, fluorescence polarization activity-based probe; inhibition, % at 5.96 µM; hit rate 0.68% among 320,000; AID 2751;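 further: 0% = enzyme with DMSO and 100% = wells lacking enzyme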
Target sequence (Q4J6C6 whole entry, looked up): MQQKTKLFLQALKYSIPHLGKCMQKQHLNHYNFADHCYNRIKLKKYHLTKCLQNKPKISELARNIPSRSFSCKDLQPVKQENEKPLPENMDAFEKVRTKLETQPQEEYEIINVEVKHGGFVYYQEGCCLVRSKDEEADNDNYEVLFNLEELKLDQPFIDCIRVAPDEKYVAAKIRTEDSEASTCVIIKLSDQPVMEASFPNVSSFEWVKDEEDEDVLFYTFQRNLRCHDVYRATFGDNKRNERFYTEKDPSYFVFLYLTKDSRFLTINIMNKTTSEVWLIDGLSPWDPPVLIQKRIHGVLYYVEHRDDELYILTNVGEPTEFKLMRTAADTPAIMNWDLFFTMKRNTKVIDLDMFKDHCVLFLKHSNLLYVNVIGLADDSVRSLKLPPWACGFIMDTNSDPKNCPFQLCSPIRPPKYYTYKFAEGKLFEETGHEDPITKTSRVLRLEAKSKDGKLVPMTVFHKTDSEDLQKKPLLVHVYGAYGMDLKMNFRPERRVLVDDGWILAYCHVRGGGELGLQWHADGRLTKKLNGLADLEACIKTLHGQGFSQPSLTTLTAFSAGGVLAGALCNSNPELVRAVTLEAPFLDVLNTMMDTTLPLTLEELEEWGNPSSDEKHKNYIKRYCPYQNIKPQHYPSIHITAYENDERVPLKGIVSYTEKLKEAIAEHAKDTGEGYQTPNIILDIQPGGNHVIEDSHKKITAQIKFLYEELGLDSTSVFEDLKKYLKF
DSG3 Ab inh: inhibitors of pemphigus antibody binding to human desmoglein-3; P32926; DSG3-coupled beads, scFv-anti-DSG3-GFP binding, flow cytometry; active compounds read low; binding (percent of control), % at 10 µM; hit rate 0.48% among 310,000; AID 588358;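 active means binding more than 3 SD below its plate's average and above zero; inconclusive means below that plate limit but binding exactly zero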;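 further: hits lower antibody fragment binding to DSG3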
VLA-4 inh: inhibition in a human VLA-4 binding assay. P13612. VLA-4 expressing cells, ligand binding flow cytometry. hit rate 0.2% among 330,000. inhibition, % (about 7 µM as worked out from the volumes in the protocol); in the data active means inhibition above about 50%
PREPL inh cf: confirmation of human PREPL enzyme inhibitors; shares compounds with PREPL inh; recombinant PREPL, fluorescence polarization activity probe; inhibition, % at 5.96 µM; hit rate 67% among 2,000;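 further: 0% = protein with DMSO and 100% = wells lacking protein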
* marks the source's active call; other numbers are inactive results; i = inactive; ? = inconclusive; nt = not tested or not shown. Unless noted, no stated cut-off is given here; in the data, active means inhibition above about 43%; inactive means the rest.

SMILES | JMJD2C inh | GRK2 aptamer HTS | PREPL inh | DSG3 Ab inh | VLA-4 inh | PREPL inh cf
O=C1/C(=N\S(=O)(=O)c2cccs2)C([n+]2ccc(CCCc3ccccc3)cc2)=C([O-])c2ccccc21 | -9 | 3 | 69* | 100 | 11 | 70*
CN(CC(=O)Nc1ccc(Cl)cc1)C(=O)CCc1nc2sc3c(c2c(=O)[nH]1)CCCC3 | -6 | 34 | 13 | 107 | 1 | nt
O=C(CC1SCCNC1=O)Nc1ccc(F)c(Cl)c1 (stereo not drawn) | -1 | 0 | 0 | 113 | 6 | nt
COc1cccc2[nH]c3c(N4CCN(Cc5ccc6c(c5)OCO6)CC4)ncnc3c12 | -17 | 0 | 73* | nt | 3 | 60*
COc1ccc(CCC(=O)OCC(=O)Nc2sccc2C(N)=O)cc1OC | 4 | 0 | 48* | 103 | 9 | 39
Cc1ccc(NS(=O)(=O)c2c(C(=O)N3CCOCC3)c(C)n(C)c2C)cc1 | -9 | 1 | -6 | 101 | 29 | nt
Cc1cc2cc(CNC(=O)NC3CCCCC3)ccc2n1C | i | 16 | 6 | 91 | 17 | nt
COc1ccc(CNC(=O)c2cc(S(=O)(=O)N3CCCCC3)ccc2N2CCOCC2)cc1OC | nt | nt | nt | 104 | nt | nt
O=C(O)CSc1ncnc2nc[nH]c12 | nt | 0 | 15 | 99 | -4 | nt
CN(C)c1ccc(NC(=O)Cn2cc3c(n2)CCCC3)cc1 | -7 | 15 | 69* | 96 | -6 | 69*
C=CCN1C=C2C(=O)C(C)(OC(=O)CCC(=O)OC)C(=O)C(Br)=C2C=C1c1ccc(OC)cc1 (stereo not drawn) | 4 | 13 | 74* | 96 | 21 | 58*
O=C(Nc1ccccc1F)c1ccc(-c2cccc([N+](=O)[O-])c2)o1 | 0 | 0 | 5 | nt | -10 | nt
COc1cc(C=NNc2ccc(S(=O)(=O)Nc3ccccc3C(=O)O)cc2[N+](=O)[O-])ccc1O | 6 | 1 | 55* | 103 | 4 | 38
O=C(O)/C=C(/c1ccccc1)C(F)(F)F | nt | nt | nt | 99 | nt | nt
COCCNCC(=O)Nc1ccc(OC(F)(F)F)cc1 | 1 | 1 | 2 | 103 | -19 | nt
COCc1c(C(=O)OCc2nnc(-c3ccc([N+](=O)[O-])cc3)o2)oc2ccccc12 | 12 | 2 | 43* | nt | -14 | 40
COC(=O)c1cc2c(ccn2-c2ccc(F)cc2)n1CC(=O)N1CCN(C(=O)c2ccco2)CC1 | nt | 0 | 6 | 98 | 6 | nt
CN(C)c1cc(-c2cccc(C(F)(F)F)c2)oc(=O)c1Cl | 1 | 3 | 8 | nt | -4 | nt
Cc1ccccc1Cn1nc(C)c(NC(=O)c2nc3n(n2)C(C(F)F)CC(C)N3)c1C (stereo not drawn) | 9 | 1 | 3 | 106 | -7 | nt
Cc1ccc(-n2[nH]c(C)c(C=Nc3ccc4[nH]c(=O)[nH]c4c3)c2=O)cc1C | -22 | 1 | 57* | 97 | 10 | 37
COc1ccc(C2=CCN3CCCCC3C2)c(-c2ccc(OC)c(OC)c2)c1 (stereo not drawn) | 4 | 0 | 47* | 106 | -8 | 43
O=C([O-])c1ccccc1-[n+]1c(-c2ccccc2)cc(-c2ccccc2)cc1-c1ccccc1 | 1 | 0 | 56* | 105 | 26 | 46*
CC(C)OC(=O)c1cc2c(ccn2C)n1CC(=O)N1CCC(Cc2ccccc2)CC1 | 0 | 0 | 44* | 100 | 2 | 38
CC1(c2ccccc2)NC(=O)N(CC(=O)N2CCN(S(=O)(=O)c3cccc(C(F)(F)F)c3)CC2)C1=O (stereo not drawn) | nt | nt | nt | 115 | nt | nt
Cc1ccc2cccc(NS(=O)(=O)c3ccccc3)c2n1 | 14 | 0 | -8 | nt | 35 | nt
SMILES | JMJD2C inh | GRK2 aptamer HTS | PREPL inh | DSG3 Ab inh | VLA-4 inh | PREPL inh cf
Cc1ccc(Sc2cnn(-c3ccccc3)c(=O)c2Cl)cc1 | -2 | 4 | 46* | 94 | -5 | 38
Oc1c(CN2CCCCC2)cc(COCc2ccccc2)c2cccnc12 | -4 | 0 | 56* | nt | 11 | 84*
COc1ccc(C(=O)Nc2cccc(-c3ccc(N4CCOCC4)nn3)c2)cc1OC | -24 | 5 | -2 | 99 | 10 | nt
Cn1c(=O)[nH]c(=O)c2c1nc(SCC(=O)O)n2CCc1ccccc1 | 35 | 0 | 0 | 102 | 10 | nt
O=C(C[n+]1ccc(/C=C/c2ccccc2)cc1)c1ccc2c(c1)OCCO2 | -22 | 0 | 63* | 119 | 5 | 43
O=C(CNC(=O)c1cccs1)Nc1ccncc1 | -5 | 1 | -5 | 99 | -10 | nt
COc1cccc(OCCn2cc(/C=N/NC(=O)c3ccncc3)c3ccccc32)c1 | 4 | 0 | 50* | 102 | -1 | 33
CC(C)=C1SC(N2CCN(c3ccc(Cl)cc3)CC2)=NC1=O | 7 | 0 | 50* | 99 | -1 | 48*
CCCn1c(C)nc2c(c1=O)c1nc3ccccc3nc1n2CCC1=CCCCC1 | -20 | 2 | -2 | 106 | -10 | nt
CN1CCN(C(=O)C2=C[C@@H](c3ccc(C(F)(F)F)cc3)C[C@@H](OCc3ccc(CO)cc3)O2)CC1 | 4 | 0 | 59* | 98 | 46 | 59*
O=C1OC[C@@H]2CCCN2C(=O)[C@H](CC(=O)N(CCO)Cc2ccccc2)C/C=C\C[C@H]1Cc1ccc(F)cc1 | 5 | 1 | 51* | nt | -8 | 39
N#CCN(CC#N)C(=O)C1c2ccccc2Oc2ccccc21 | 0 | 0 | 75* | 107 | 18 | -4
COc1ccc2[nH]c(C)c(C(=O)CN3CCN(C/C=C/c4ccccc4)CC3)c2c1 | 1 | 4 | 44* | 105 | 3 | 35
Cc1cc(C)cc(OC(C)C(=O)NCCCn2ccnc2)c1 (stereo not drawn) | -14 | 0 | 8 | 124 | 5 | nt
CN1CCN(C(=O)C2=C[C@@H](c3ccc4c(c3)OCO4)C[C@@H](OCc3ccc(CO)cc3)O2)CC1 | 5 | 0 | 45* | 100 | -3 | 54*
O=C(c1ccccc1)N1CCN(c2ccc(NCc3ccc4c(c3)OCO4)cc2)CC1 | -3 | 1 | 74* | 92 | 19 | 53*
Oc1ccc(C2=Nn3c(nnc3-c3ccco3)SC2)cc1O | 1 | 0 | 44* | 106 | 5 | 32
O=C(Oc1ccccc1)N1CCCC1 | -14 | 3 | -3 | 104 | 5 | nt
COc1ccc(CCCC(=O)Nc2cc(C)ccc2OC)cc1 | -2 | 1 | 18 | 121 | 3 | nt
O=C(C1CCCN1S(=O)(=O)c1cccc2nsnc12)N1CCN(c2ccc(F)cc2)CC1 (stereo not drawn) | 4 | 0 | 10 | 98 | -15 | nt
CC(=O)c1cccc(NC(=O)CSc2nnc(C(C)N(C)C)n2Cc2ccccc2)c1 (stereo not drawn) | -12 | 0 | -8 | nt | -3 | nt
CN(C(=O)Nc1cnc2ccccc2c1)c1ccccc1 | -6 | 2 | 7 | 98 | -15 | nt
COc1cccc(-c2nc(NCc3ccccc3)c3ccccc3n2)c1O | 4 | 0 | 5 | 98 | -12 | nt
COc1cc(C2CC(=O)Oc3c(C(CCN4CCCC(C)C4)c4ccc(N(C)C)cc4)c(OC)cc(OC)c32)cc(OC)c1OC (stereo not drawn) | -7 | nt | 46* | 108 | nt | 52*
O=C(Nc1cccc(S(=O)(=O)N2CCOCC2)c1)c1cc2c(s1)CCC2 | 1 | 0 | 2 | 99 | 25 | nt
